Compound activity (PubChem)
RORg inh – ROR gamma (mouse) transcription inhibition; P51450; Drosophila S2 Gal4-RORgamma UAS-luciferase reporter, 20 h; Potency, µM (doses to about 53.6 µM), most hits filed as inhibitors; 310,000 compounds, 5.4% hits; AID 2551; also: nearly all actives have a fitted effect of over 60% in size
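Luciferase reporter read in Schneider cells carrying Gal4-RORγ (mouse) and UAS-Photinus luciferase; cells given compound 1 h before 700 uM copper sulfate induction, then incubated 20 h at ambient temperature.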
GALK inh – inhibitors of human galactokinase | P51570 | Purified GALK, Kinase-Glo residual ATP luminescence | Potency, µM (doses to about 57.5 µM), usual class: inhibitors | 270,000 compounds, 0.007% hits | AID 1868
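Galactose (100 uM) and ATP (35 uM) were turned over by 5 nM GALK for 1 h at RT. Kinase-Glo Plus then converted the remaining ATP into a luminescent signal.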
VP16 counter – Gal4-VP16 reporter inhibition counter-screen; Drosophila S2 Gal4-VP16 UAS-luciferase, luminescence, 20 h; Potency, µM (doses to about 53.6 µM), usual class: inhibitors; 310,000 compounds, 3.5% hits;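 also: Gal4-VP16 expression switched on by copper sulfate through the metallothionein promoter; nearly all actives have a fitted effect of over 50% in size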
TrxR1 inh – blocks rat thioredoxin reductase 1. O89049. Potency, µM (series often up to 114 µM), hits mostly inhibitors. 390,000 compounds, 1% hits. recombinant rTrxR1, NADPH fluorescence consumption, selenite substrate; also: nearly all actives have a fitted effect of over 65% in size
Target sequence (O89049 whole entry, looked up): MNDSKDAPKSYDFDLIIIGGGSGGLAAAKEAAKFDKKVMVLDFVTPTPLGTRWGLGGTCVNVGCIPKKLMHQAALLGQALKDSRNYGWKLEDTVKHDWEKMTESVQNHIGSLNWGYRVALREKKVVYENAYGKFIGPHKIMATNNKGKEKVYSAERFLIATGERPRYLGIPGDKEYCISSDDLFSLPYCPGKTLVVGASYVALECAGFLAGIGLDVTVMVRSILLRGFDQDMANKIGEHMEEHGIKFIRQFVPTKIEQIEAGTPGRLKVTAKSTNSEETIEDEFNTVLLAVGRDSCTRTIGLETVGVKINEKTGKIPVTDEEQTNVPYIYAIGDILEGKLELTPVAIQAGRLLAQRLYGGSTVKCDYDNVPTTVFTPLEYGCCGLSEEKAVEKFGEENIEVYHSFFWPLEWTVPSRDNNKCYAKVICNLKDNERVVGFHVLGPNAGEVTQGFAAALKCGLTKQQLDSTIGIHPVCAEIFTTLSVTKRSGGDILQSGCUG
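Rat TrxR1 (90 nM in the dispensed reagent) was pre-reduced with 400 uM NADPH for 5 min at room temperature, then incubated with compound for 15 min. After 400 uM selenite was added, NADPH fluorescence (Ex 340/Em 450 nm) was followed for 8 min.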
TrxR1 substrate – is turned over as a substrate by rat TrxR1 | O89049 | purified TrxR1 substrate turnover, NADPH consumption readout | Potency, µM (top dose mostly 114 µM) | 390,000 compounds, 0.01% hits | AID 588456; also: nearly all actives have a fitted effect of over 50% in size
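Rat TrxR1, dispensed at 90 nM, was prereduced with 400 uM NADPH (final) for 5 min at ~22 deg C, then incubated with compound 15 min before 400 uM selenite. A first-read NADPH fluorescence drop versus no-compound background flagged substrates.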
Coupling enz – counter-screen for Giardia aldolase inhibitors: coupling enzyme system; 290,000 compounds, 0.67% hits; activity change, negative = inhibition, % at 58.2 µM, hits read low; coupling enzyme system counterscreen, AmpLite Red fluorescence; in the data active = activity change below about -30%
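Compounds tested against the coupling enzymes alone at 57.5 uM final; readout was AmpLite Red fluorescence (525/598 nm) after 20 min at RT.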
Numbers stand for hits; [ ] = another dose, or the depositor's remark. Hits are enriched below; roughly 5.9% of the tested compounds scored in any of these assays. Unless noted, calls follow the shape of the dose curve; as a rule, active = well fitted curve in the direction sought with a large enough effect; inconclusive = small, poorly fitted or top-dose-only effect, or another doubt; inactive = no such curve, though single readings can be large; an effect the other way counts as inactive or inconclusive.

What do the screens show for `Cc1ccc(S(=O)(=O)NNC(=O)c2cccnc2)cc1`?
RORg inh: inactive; GALK inh: inactive; VP16 counter: inactive; TrxR1 inh: inactive; TrxR1 substrate: inactive; Coupling enz: inactive

Results for NC(=S)Nc1ccc(Cl)c(Cl)c1 ?
RORg inh: inactive; GALK inh: inactive; VP16 counter: inactive; TrxR1 inh: inactive; TrxR1 substrate: inactive; Coupling enz: inactive

What do the screens show for `Cc1ccc(Nc2nc3ccccc3nc2Nc2c(C)n(C)n(-c3ccccc3)c2=O)cc1`?
RORg inh: inactive; VP16 counter: inactive; TrxR1 inh: inconclusive; TrxR1 substrate: inactive; Coupling enz: inactive

Results for COc1ccc(S(=O)(=O)NCC(c2ccco2)S(=O)(=O)c2ccc(C)cc2)cc1C (stereo not drawn) ?
TrxR1 inh: 11µM; TrxR1 substrate: inactive

What do the screens show for `CSc1nc(-c2ccco2)nn1C(=O)c1ccc(Cl)cc1`?
RORg inh: inactive; GALK inh: inactive; VP16 counter: inactive; Coupling enz: inactive

What do the screens show for `CCCn1nnnc1NC(=O)c1cc(Cl)ccc1Cl`?
RORg inh: 1.6µM; GALK inh: inactive; VP16 counter: 2.2µM; TrxR1 inh: inactive; TrxR1 substrate: inactive; Coupling enz: inactive

What do the screens show for `CC(=O)c1cccc(NC(=S)NNC(=O)c2ccco2)c1`?
RORg inh: inactive; GALK inh: inactive; VP16 counter: inactive; TrxR1 inh: inactive; TrxR1 substrate: inactive; Coupling enz: inactive

What do the screens show for `Cc1ccc2nc(C(O)C(O)c3nc4ccc(C)cc4[nH]3)[nH]c2c1` (stereo not drawn)?
RORg inh: 7.08µM; GALK inh: inactive; VP16 counter: 7.94µM; TrxR1 inh: inactive; TrxR1 substrate: inactive; Coupling enz: inactive

How did COc1ccccc1/C=C/C(=O)NC(=S)NCC1CCCO1 (stereo not drawn) do in these assays?
RORg inh: 2.8µM; GALK inh: inactive; VP16 counter: inconclusive; TrxR1 inh: inactive; TrxR1 substrate: inactive; Coupling enz: inactive

What do the screens show for `O=C1CCCN1CCC1CCN(C2CC(=O)N(Cc3ccc(N4CCCC4=O)cc3)C2=O)CC1` (stereo not drawn)?
RORg inh: 7.1µM; GALK inh: inactive; VP16 counter: inconclusive; TrxR1 inh: inactive; TrxR1 substrate: inactive; Coupling enz: inactive

Results for CCn1c(SCC(=O)Nc2ncc(C(F)(F)F)cc2Cl)nnc1-c1ccccc1 ?
RORg inh: inactive; GALK inh: inactive; VP16 counter: inconclusive; TrxR1 inh: inactive; TrxR1 substrate: inactive; Coupling enz: inactive

Results for COc1ccc(-c2nc3n(n2)C(=O)CC(c2ccco2)S3)cc1 (stereo not drawn) ?
RORg inh: inactive; GALK inh: inactive; VP16 counter: inactive; TrxR1 inh: 14µM; TrxR1 substrate: inactive; Coupling enz: inactive

What do the screens show for `Cc1ccc(C(=O)C2CC2)c(C)c1`?
TrxR1 inh: inactive[2.29 µM]; TrxR1 substrate: inactive[2.29 µM]

How did Cc1ccc(C2C(C(=O)c3cc4ccccc4o3)=C(O)C(=O)N2CCN2CCOCC2)o1 (stereo not drawn) do in these assays?
RORg inh: inconclusive; GALK inh: inactive; VP16 counter: inconclusive; TrxR1 inh: 22µM; TrxR1 substrate: inactive; Coupling enz: inactive

How did S=C(NCc1ccccn1)Nc1ccc(Cl)cc1 do in these assays?
RORg inh: 7.94µM; GALK inh: inactive; VP16 counter: inconclusive; TrxR1 inh: inactive; TrxR1 substrate: inactive; Coupling enz: inactive

How did COCCN1CCN(C(=O)c2ccc3oc(CCc4ccccc4)nc3c2)CC1 do in these assays?
RORg inh: inactive; GALK inh: inactive; VP16 counter: inactive; TrxR1 inh: inactive; TrxR1 substrate: inactive

Results for CC(C)C[C@H](NC(=O)c1nc[nH]c1C(=O)NCC(=O)OCc1ccccc1)C(=O)OC(C)(C)C ?
RORg inh: 13µM; VP16 counter: inconclusive; TrxR1 inh: inactive; TrxR1 substrate: inactive; Coupling enz: inactive

Results for CCS(=O)(=O)N1Cc2ccccc2CC1C(=O)Nc1nc(C)cs1 (stereo not drawn) ?
RORg inh: inactive; GALK inh: inactive; VP16 counter: inactive; TrxR1 inh: inactive; TrxR1 substrate: inactive; Coupling enz: inactive

What do the screens show for `O=C(N/N=C/C1C(c2ccccc2)C1(Cl)Cl)c1cccc(Cl)c1` (stereo not drawn)?
RORg inh: 2.82µM; GALK inh: inactive; VP16 counter: 4.47µM; TrxR1 inh: inactive; TrxR1 substrate: inactive; Coupling enz: inactive
